From PubChem BioAssay
In the library only some 1.2% were active in any assay of this set; here they are far more common.
sdo1 growth: compounds rescuing growth of sdo1-depleted yeast, bone marrow failure model | S. cerevisiae sdo1-depleted JHY4D growth rescue, OD600 30 h; active compounds read high; pdr5 snq2 efflux-pump mutant strain | z-score at 10 µM | hit rate 0.21% among 140,000 | AID 817;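 active means z-score above 3 at both the 24 hr and the 30 hr optical density reads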
VCAM1 TNFa inh: reduces TNF alpha induced VCAM1 expression in HUVEC | HUVEC TNFa-induced VCAM-1 immunofluorescence, high-content imaging | inhibition, % at 2 µM | hit rate 0.48% among 95,000 | AID 802;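 active means inhibition above the batch mean plus 3 SD, with images confirmed as a hit by eye, cut at about 37% in these data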
cytoskel mod: cytoskeleton assembly modification | HUVEC TNFa F-actin phalloidin imaging, high content | inhibition, % at 2 µM | hit rate 0.18% among 91,000;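 active means inhibition above the batch mean plus 3 SD and confirmed as a hit by visual image inspection, cut at about 30% in these data, passing the limit was not always enough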
TNFa cytotox: toxic to HUVEC cells under TNF alpha stimulation | HUVEC TNFalpha-stimulated, Hoechst cell count, imaging | cell count reduction, % at 2 µM | hit rate 0.17% among 93,000 | AID 848;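 active means cell count reduction exceeding the screen mean by over 5 SD, scaled to untreated wells per plate, cut at about 78% in these data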;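 further: cells counted after 24 h of TNF alpha exposure following the 1 h pretreatment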
E-sel TNF inh: blocks E-selectin expression induced by TNF alpha. AID 1246. hit rate 0.71% among 120,000. inhibition, % at 2 µM. HUVEC TNFa-induced E-selectin immunofluorescence, high content;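 active means inhibition above the batch mean plus 3 SD, and confirmed as a hit on visual image review, cut at about 43% in these data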
Phagocytosis inh: macrophage phagocytosis inhibition. hit rate 0.07% among 110,000. inhibition, % at 5 µM. J774A.1 macrophage IgG-bead phagocytosis, imaging;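 active means inhibition above the mean of the plate negative controls plus 5 SD, cut at about 13% in these data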;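 further: phagocytic index as fraction of beads internalized from green versus red external bead signal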
Numbers stand for hits.

For Cc1cc(C)c(C(=O)CSc2nnc(C)c(=O)[nH]2)cc1C the results were E-sel TNF inh inactive.
c1ccc(-c2nc(NCc3cccnc3)c3ccccc3n2)cc1 was read as sdo1 growth inactive, VCAM1 TNFa inh inactive, cytoskel mod inactive, TNFa cytotox inactive, E-sel TNF inh inactive and Phagocytosis inh inactive.
`CC(=O)c1c(C)[nH]c(C(=O)NCc2ccco2)c1C` gave E-sel TNF inh inactive.
`CC(=O)Nc1nc2n(n1)C(c1ccccc1)C=C(c1ccccc1)N2` (centres undefined) gave sdo1 growth inactive, VCAM1 TNFa inh inactive, cytoskel mod inactive, TNFa cytotox inactive and Phagocytosis inh inactive.
`COc1ccc(CNC(=O)CN(Cc2ccc(F)cc2)C(=O)c2csnn2)cc1` gave E-sel TNF inh inactive.
For CCOc1cc(C2C3=C(CC(C)(C)CC3=O)Nc3n[nH]c(C)c32)ccc1O (centres undefined) the results were E-sel TNF inh inactive.
O=C(O)C1C(=O)NCC1c1ccccc1 (centres undefined) was read as E-sel TNF inh inactive.
`CCOc1cc(N2CCOCC2)c(OCC)cc1NS(=O)(=O)c1ccc(Cl)s1` gave sdo1 growth inactive, VCAM1 TNFa inh inactive, cytoskel mod inactive, TNFa cytotox inactive, E-sel TNF inh 89 and Phagocytosis inh inactive.
For O=C(CN1CCN(c2ccccc2F)CC1)c1c[nH]c2ccccc12 the results were sdo1 growth inactive, VCAM1 TNFa inh inactive, cytoskel mod inactive, TNFa cytotox inactive, E-sel TNF inh 53 and Phagocytosis inh inactive.
CCOC(=O)N1CCc2c(sc3c2c(=O)n(Cc2ccccc2)c(=O)n3Cc2ccccc2F)C1 was read as sdo1 growth inactive and E-sel TNF inh inactive.
For COc1ccc2c(=O)c(-c3cnn(-c4ccccc4)c3)c(C)oc2c1 the results were sdo1 growth inactive, VCAM1 TNFa inh inactive, cytoskel mod inactive, TNFa cytotox inactive, E-sel TNF inh inactive and Phagocytosis inh inactive.
For CC1=Nc2ccccc2/C1=C/c1c(N)n2c(S(=O)(=O)C(C)C)nsc2nc1=O the results were E-sel TNF inh inactive.
Screening CCN(c1ccc(NC(=O)COC(=O)CCc2cc(OC)c(OC)c(OC)c2)cc1)C(C)C returned E-sel TNF inh inactive.
For Cc1oc2c(C)c(O)ccc2c(=O)c1-c1cnn(-c2ccccc2)c1 the results were sdo1 growth inactive, VCAM1 TNFa inh inactive, cytoskel mod inactive, TNFa cytotox inactive and E-sel TNF inh 59.
`CSc1ncccc1C(=O)OCC(=O)c1cccc(Br)c1` gave E-sel TNF inh inactive.
Cc1ccccc1-c1cc(-c2ccccc2O)on1 was read as sdo1 growth inactive, VCAM1 TNFa inh 47.3, cytoskel mod inactive, TNFa cytotox inactive and E-sel TNF inh inactive.
O=C(CSc1ccc2ccccc2c1)Nc1ccc(S(=O)(=O)Nc2nccs2)cc1 was read as sdo1 growth inactive, E-sel TNF inh inactive and Phagocytosis inh inactive.
Screening CC(C)(C)OC(=O)NCC(=O)N1CCC(C(=O)O)CC1 returned sdo1 growth inactive, VCAM1 TNFa inh inactive, cytoskel mod inactive, TNFa cytotox inactive, E-sel TNF inh 69 and Phagocytosis inh inactive.
`CC(C)Sc1nc2c(c(=O)n1-c1ccc(F)cc1)SCC2` gave sdo1 growth inactive, VCAM1 TNFa inh 94.5, cytoskel mod inactive, TNFa cytotox inactive, E-sel TNF inh inactive and Phagocytosis inh inactive.
`CC(/C=C/c1ccco1)=N\NC(=O)c1cc(C)[nH]n1` gave sdo1 growth inactive, VCAM1 TNFa inh inactive, cytoskel mod 61.3, TNFa cytotox inactive, E-sel TNF inh 100.0 and Phagocytosis inh inactive.
For CCN1C/C(=C/c2ccc(OC)c(O)c2)C(=O)/C(=C/c2ccc(OC)c(O)c2)C1 the results were E-sel TNF inh 60.
For [O-][n+]1onc2c1C(N1CCOCC1)CCC2N1CCOCC1 (centres undefined) the results were sdo1 growth inactive, VCAM1 TNFa inh inactive, cytoskel mod inactive, TNFa cytotox inactive, E-sel TNF inh 82 and Phagocytosis inh inactive.
For O=C(O)c1ccc(NCc2ccncc2)cc1 the results were sdo1 growth inactive, VCAM1 TNFa inh inactive, cytoskel mod inactive, TNFa cytotox 84 and Phagocytosis inh inactive.
Screening CC12CCC(C(=O)N(NC(=O)c3ccc(O)cc3)C1=O)C2(C)C (centres undefined) returned sdo1 growth inactive, VCAM1 TNFa inh inactive, cytoskel mod inactive, TNFa cytotox inactive and E-sel TNF inh inactive.
COc1ccc(S(=O)(=O)Nc2ccc(C)cc2)cc1N(C)S(=O)(=O)c1ccc(Cl)cc1 was read as sdo1 growth inactive, VCAM1 TNFa inh inactive, cytoskel mod inactive, TNFa cytotox inactive and E-sel TNF inh 100.
For O=C(Nc1cccn2ncnc12)c1ccc(Cl)cc1 the results were sdo1 growth inactive, VCAM1 TNFa inh inactive, cytoskel mod inactive, TNFa cytotox inactive, E-sel TNF inh 43 and Phagocytosis inh inactive.
Screening O=S(=O)(c1ccc(Cl)c(Cl)c1)c1snnc1-c1ccccc1 returned sdo1 growth inactive, VCAM1 TNFa inh 96, cytoskel mod inactive, TNFa cytotox inactive, E-sel TNF inh inactive and Phagocytosis inh inactive.
`O=C(C1CCCCC1)N1CCC(c2nc3ccccc3[nH]2)CC1` gave sdo1 growth inactive, VCAM1 TNFa inh inactive, cytoskel mod inactive, TNFa cytotox inactive, E-sel TNF inh inactive and Phagocytosis inh inactive.
Screening O=C1CC(c2ccccc2)SC(N(c2ccccc2)c2ccccc2)=N1 (centres undefined) returned sdo1 growth inactive, E-sel TNF inh 62 and Phagocytosis inh inactive.
`CCN(CC)C(=O)CSc1nnnn1-c1ccc(F)c(Cl)c1` gave E-sel TNF inh inactive.
Screening COc1ccc(S(=O)(=O)N(CC(N)=O)C2CCCCC2)cc1Cl returned sdo1 growth inactive, VCAM1 TNFa inh inactive, cytoskel mod inactive, TNFa cytotox inactive, E-sel TNF inh 45 and Phagocytosis inh inactive.
For COc1ccc(Cc2nnc(SCC(=O)NC3CCCC3)o2)cc1 the results were sdo1 growth inactive, VCAM1 TNFa inh inactive, cytoskel mod inactive, TNFa cytotox inactive and E-sel TNF inh 54.3.
`CCN(Cc1cc2cc(C)ccc2[nH]c1=O)C(=O)c1cccc(OC)c1` gave sdo1 growth inactive, VCAM1 TNFa inh 90, cytoskel mod inactive, TNFa cytotox 82 and Phagocytosis inh inactive.
Cc1ccc(-c2nc(NC(=O)c3nn(C)cc3[N+](=O)[O-])sc2C)cc1 was read as sdo1 growth inactive, VCAM1 TNFa inh 92, cytoskel mod inactive, TNFa cytotox inactive and E-sel TNF inh 87.
Screening COc1ccc(-c2cc(=O)[nH]c(NCc3ccccc3)n2)cc1 returned sdo1 growth inactive, VCAM1 TNFa inh 100, cytoskel mod inactive, TNFa cytotox 99, E-sel TNF inh inactive and Phagocytosis inh inactive.
